Data as given in PubChem BioAssay (Tox21).
Records with an inconclusive call do not appear. Where a call stands in place of a potency, no number is given. Activity calls are given as the source filed them. Unless noted, calls follow the shape of the dose curve; as a rule, active = well fitted curve in the direction sought with a large enough effect in the repeat runs; inconclusive = weak or mixed curves; inactive = no such curve, though single readings can be large; an effect the other way counts as inactive or inconclusive.

Experiments:
[1] = molecular target: Luciferin 4-monooxygenase (Photinus pyralis) (UniProt P08659); assay: qHTS assay to identify small molecule inhibitors of firefly luciferase (AID 1224835); also: series mostly up to about 120 µM; nearly all actives have a fitted effect of over 25% in size
Luciferin 4-monooxygenase (Photinus pyralis), sequence (P08659 whole entry, looked up): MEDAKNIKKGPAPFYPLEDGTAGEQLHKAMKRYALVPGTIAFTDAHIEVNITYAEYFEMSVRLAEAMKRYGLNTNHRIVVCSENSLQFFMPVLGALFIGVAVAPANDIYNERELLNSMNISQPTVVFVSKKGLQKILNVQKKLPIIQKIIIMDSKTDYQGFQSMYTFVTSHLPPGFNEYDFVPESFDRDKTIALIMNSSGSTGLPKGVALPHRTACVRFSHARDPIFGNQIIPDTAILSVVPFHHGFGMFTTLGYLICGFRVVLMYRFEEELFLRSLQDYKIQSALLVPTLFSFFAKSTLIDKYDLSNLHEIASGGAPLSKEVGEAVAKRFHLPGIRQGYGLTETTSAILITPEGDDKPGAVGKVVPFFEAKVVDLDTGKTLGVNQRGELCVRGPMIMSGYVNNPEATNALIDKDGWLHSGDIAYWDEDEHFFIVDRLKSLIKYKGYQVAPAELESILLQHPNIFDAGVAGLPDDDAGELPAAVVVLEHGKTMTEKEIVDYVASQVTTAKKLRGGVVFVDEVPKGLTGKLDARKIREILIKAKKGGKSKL
In short: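 Quantitative HTS format; KM concentrations of both substrates. Purified P. pyralis FLuc activity quantified from luminescence images.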

[2] = qHTS assay to identify small molecule agonists of the constitutive androstane receptor (CAR) signaling pathway - cell viability counter screen (AID 1224836); also: series mostly up to about 92 µM; nearly all actives have a fitted effect of over 45% in size
In short: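 Cells were seeded and incubated 4 hrs. Compounds were added across 15 concentrations together with PK11195 at 0.75 uM final. Plates were incubated 23 hrs at 37 C. CellTiter-Fluor was added and fluorescence measured.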

[3] = qHTS assay to identify small molecule antagonists of the constitutive androstane receptor (CAR) signaling pathway - cell viability counter screen (AID 1224837); also: series mostly up to about 92 µM; nearly all actives have a fitted effect of over 45% in size
In short: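 Cells are seeded, rested 4 hr at 37 C/5% CO2, dosed with compound (15-point series) and 50 nM CITCO, incubated a further 23 hr, and then CellTiter-Fluor reagent is added before fluorescence is read. The line is HepG2 with stable hCAR and CYP2B6-2.2kb.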

[4] = molecular target: Nuclear receptor subfamily 1 group I member 3 (Homo sapiens) (UniProt Q14994); assay: qHTS assay to identify small molecule antagonists of the constitutive androstane receptor (CAR) signaling pathway (AID 1224838);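 also: HepG2 cells stably expressing hCAR with CYP2B6 luciferase reporter stimulated by CITCO; nearly all actives have a fitted effect of over 40% in size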
Nuclear receptor subfamily 1 group I member 3 (Homo sapiens), sequence (Q14994 whole entry, looked up): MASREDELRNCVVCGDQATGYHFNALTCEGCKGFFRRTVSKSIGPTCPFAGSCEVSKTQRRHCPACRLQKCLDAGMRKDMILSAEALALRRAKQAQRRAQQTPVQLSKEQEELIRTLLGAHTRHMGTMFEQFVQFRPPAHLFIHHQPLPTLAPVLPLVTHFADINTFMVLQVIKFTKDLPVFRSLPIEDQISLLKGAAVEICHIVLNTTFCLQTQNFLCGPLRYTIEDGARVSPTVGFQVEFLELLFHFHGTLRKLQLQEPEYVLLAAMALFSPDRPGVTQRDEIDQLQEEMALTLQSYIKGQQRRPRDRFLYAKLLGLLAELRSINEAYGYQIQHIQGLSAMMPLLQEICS
In short: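 Luminescence from a CYP2B6-2.2kb promoter reporter in hCAR-expressing HepG2 cells reflects CAR signaling. Cells received compounds at 15 concentrations and 50 nM CITCO (final), then incubated 24 h at 37 C/5% CO2.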

[5] = molecular target: Nuclear receptor subfamily 1 group I member 3 (Homo sapiens) (UniProt Q14994); assay: qHTS assay to identify small molecule agonists of the constitutive androstane receptor (CAR) signaling pathway (AID 1224839);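 also: HepG2 cells stably carrying human CAR and a CYP2B6 luciferase reporter; series mostly up to about 92 µM; nearly all actives have a fitted effect of over 15% in size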
In short: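 Cells were plated and incubated 4 hrs, then dosed with compounds at 15 concentrations. PK11195 was added to 0.75 uM final. After 24 hrs at 37 C, luciferase luminescence was measured.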

[6] = qHTS assay to identify small molecule antagonists of the estrogen related receptor signaling pathway with the pleiotropic PPARgamma coactivator (PGC) from Tox21 10K library (AID 1224841; call rule not given here; also: actives are mostly falling curves and most rising ones were filed inactive; nearly all actives have a fitted effect of over 50% in size; also: potency is read from the fitted curve at half-maximal effect)
In short: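 Cells stably carrying the PGC/ERR reporter, seeded at 2,000 per well, received pin-transferred compounds 6 h post-plating. Exposure lasted 18 h at 37 C. Signal: One-Glo luminescence.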

[7] = qHTS assay to identify small molecule agonists of the estrogen related receptor signaling pathway with the pleiotropic PPARgamma coactivator (PGC) from Tox21 10K library (AID 1224842); also: nearly all actives have a fitted effect of over 15% in size
In short: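 PGC/ERR reporter cells (NTP line) were seeded 2,000 per well, rested 6 h at 37 C/5% CO2, then pin-dosed with compounds in DMSO for 18 h at 37 C; luciferase read by One-Glo luminescence after 30 min at room temperature.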

[8] = molecular target: Thyrotropin receptor (Homo sapiens) (UniProt P16473); assay: qHTS assay to identify small molecule agonists of the thyroid stimulating hormone receptor (TSHR) signaling pathway (AID 1224843; calls by dose curve; also: nearly all actives have a fitted effect of over 45% in size; also: potency is read from the fitted curve at half-maximal effect)
Thyrotropin receptor (Homo sapiens), sequence (P16473 whole entry, looked up): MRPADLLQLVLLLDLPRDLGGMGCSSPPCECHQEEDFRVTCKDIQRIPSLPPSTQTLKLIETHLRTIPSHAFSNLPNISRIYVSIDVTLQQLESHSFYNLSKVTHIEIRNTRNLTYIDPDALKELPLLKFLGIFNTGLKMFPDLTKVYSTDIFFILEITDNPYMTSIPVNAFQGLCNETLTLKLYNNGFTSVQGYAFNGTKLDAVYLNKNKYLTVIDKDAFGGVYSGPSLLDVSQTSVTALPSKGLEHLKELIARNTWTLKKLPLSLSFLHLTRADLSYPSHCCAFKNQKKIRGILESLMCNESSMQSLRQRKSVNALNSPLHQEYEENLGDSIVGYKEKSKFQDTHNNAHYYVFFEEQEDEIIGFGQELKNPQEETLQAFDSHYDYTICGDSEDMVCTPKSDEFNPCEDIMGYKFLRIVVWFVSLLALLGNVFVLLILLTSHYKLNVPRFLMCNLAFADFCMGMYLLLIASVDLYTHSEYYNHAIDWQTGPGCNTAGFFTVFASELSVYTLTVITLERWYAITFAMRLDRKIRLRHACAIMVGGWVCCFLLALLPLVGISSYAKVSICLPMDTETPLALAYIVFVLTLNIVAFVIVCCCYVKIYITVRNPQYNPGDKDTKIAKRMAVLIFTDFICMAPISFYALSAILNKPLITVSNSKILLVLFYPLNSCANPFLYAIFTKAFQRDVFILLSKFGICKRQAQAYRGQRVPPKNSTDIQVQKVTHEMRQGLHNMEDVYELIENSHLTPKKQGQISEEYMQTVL
In short: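 Using 15 concentrations per compound in triplicate, cAMP production was monitored in TSHR-HEK293 cells after 30 min compound incubation at RT; HTRF reagents followed, with fluorescence intensity recorded after 1 h.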

[9] = qHTS assay to identify small molecule antagonists of the estrogen related receptor signaling pathway with the pleiotropic PPARgamma coactivator (PGC) from Tox21 10K library - cell viability counter screen (AID 1224840; active = well fitted cell-killing curve with a large enough effect in the repeat runs, not every such curve was filed as active; also: nearly all actives have a fitted effect of over 40% in size)
In short: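 Cell viability is measured by CellTiter-Fluor fluorescence in PGC/ERR cells that receive compounds after a 6-hour attachment period and are then incubated 17.5 hours at 37 C.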

## CN(C)c1ccc(C(c2ccccc2)c2ccc(N(C)C)cc2)cc1
[1]
  Potency: inactive
[2]
  Potency: inactive
[3]
  Potency: inactive
[4]
  Potency: inactive
[5]
  Potency: inactive
[6]
  Potency: 27.3 µM (active)
[7]
  Potency: inactive
[8]
  Potency: inactive

## CCOc1ccc(N)c([N+](=O)[O-])c1
[1]
  Potency: inactive
[2]
  Potency: inactive
[3]
  Potency: inactive
[4]
  Potency: inactive
[5]
  Potency: inactive
[9]
  Potency: inactive
[6]
  Potency: inactive
[7]
  Potency: inactive

## CCCCCCCCCCCCCCOS(=O)(=O)O
[2]
  Potency: inactive
[3]
  Potency: inactive
[5]
  Potency: inactive
[9]
  Potency: inactive
[6]
  Potency: inactive
[7]
  Potency: inactive

## CCOC(=O)C1=C[C@]2(CC)CCCN3CCc4c(n1c1ccccc41)[C@@H]32
[1]
  Potency: inactive
[3]
  Potency: inactive
[4]
  Potency: inactive
[9]
  Potency: inactive
[8]
  Potency: 18.8 µM (active)

## CN(C)C(=O)NC1(c2ccccc2)CCN(CC[C@@]2(c3ccc(F)c(F)c3)CN(C(=O)c3ccccc3)CCO2)CC1
[1]
  Potency: inactive
[2]
  Potency: inactive
[3]
  Potency: inactive
[7]
  Potency: inactive

## CNCCCN1c2ccccc2CCc2ccccc21
[1]
  Potency: inactive
[4]
  Potency: inactive
[5]
  Potency: inactive
[9]
  Potency: inactive
[8]
  Potency: inactive
